The OligoGym collection

Target: ADAD1
Assay: pooled miR-30 sensor sort-seq; sequence = guide strand
Conditions: shRNA
Further: reference of the scale not given here.

| Sequence | sensor-assay potency score (higher = more potent) |
| --- | --- |
| TTTAGGACAGTAAACAGTCAGA | -1 |
| TTGCTGTAACAACAGCATGAGT | -1.53 |
| TTAGTTGATTAAATCTTTCTTT | 0.397 |
| TAAACCGACTTAACATTGCAGC | -0.535 |
| TCAACTTACATTTAGCTTCTTG | -0.0304 |
| TAAGAAGAGACCTTCTTGCTGT | 0.614 |
| TTGACTAAGTAAAACATTGGAA | -0.221 |
| TTATTCTATTAACACCATCTTT | -0.934 |
| TATAGCTACAACCTCATGTTGT | 0.156 |
| TAGTTATCGTCTTTGTCGCTGG | -0.46 |
| TTGATTTTTCCATCATAGCAGG | -0.926 |

Target: ADAM18
Assay: as above
Conditions: shRNA

| Sequence | sensor-assay potency score (higher = more potent) |
| --- | --- |
| TTCATTATATGTATAAACCAAA | -1.38 |
| TTGATGTACAACATGGTCCAGA | -0.506 |
| TATTCCTTCAGAACCTTCGTGG | 0.508 |
| TTTGACTTAATCTTCCGTGGAA | 0.749 |
| TCATTTGACTTAATCTTCCGTG | 0.722 |
| TATAACAGTCAATTTGAACTGG | 0.382 |
| TTATATGCTCAAATCTTGCTGA | -0.162 |
| TATGTGGCTGAACACAAGCTAA | -1.54 |
| TAACAGTCAATTTGAACTGGGT | 0.214 |
| TTGAACTGGGTAAACATAGTGT | -0.273 |
| TTATACTCTGCATTCTCTCTGT | 0.461 |
| TATGACTGTAATTTACTGCTAA | 0.177 |
